Laboratory results as given in PMC7862700, “An all-to-all approach to the identification of sequence-specific readers for epigenetic DNA modifications on cytosine”.

Tests used:
Test in all cases: DAPPL (digital affinity profiling via proximity ligation, sequencing); 10 mM Tris-HCl pH 7.5, 50 mM NaCl, 1 mM DTT, 4% glycerol, room temperature, 30 min; GST-TFs on glutathione beads, 16-mer random dsDNA library, 0.1% formaldehyde crosslink after washing; high values mean tight binding
Conditions in all cases: protein: recombinant; tags: N-terminal GST; dsDNA, one strand shown
FLI1 = molecular target: T1, FLI1 (Homo sapiens, UniProt Q01543 1-452)
T1 sequence: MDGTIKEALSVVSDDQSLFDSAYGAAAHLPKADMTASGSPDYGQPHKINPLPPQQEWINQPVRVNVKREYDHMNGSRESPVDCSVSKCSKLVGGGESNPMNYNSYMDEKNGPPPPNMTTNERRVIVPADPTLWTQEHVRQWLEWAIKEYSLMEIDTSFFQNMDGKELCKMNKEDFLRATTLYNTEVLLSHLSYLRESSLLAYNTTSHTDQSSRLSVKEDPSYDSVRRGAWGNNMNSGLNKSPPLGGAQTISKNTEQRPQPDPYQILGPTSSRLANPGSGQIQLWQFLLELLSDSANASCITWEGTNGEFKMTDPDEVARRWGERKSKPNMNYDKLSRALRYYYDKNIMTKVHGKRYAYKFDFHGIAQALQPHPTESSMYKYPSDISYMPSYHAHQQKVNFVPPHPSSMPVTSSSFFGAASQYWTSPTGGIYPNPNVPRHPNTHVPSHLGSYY
Procedure, shortened: (§1)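 Binding signal is defined as a hexamer's read frequency for one factor over its frequency for the tag-only sample. To obtain reads, GST-fused human transcription factors were expressed in yeast, captured on glutathione beads, barcoded with DNA and pooled with that sample. Pools met 200 nmole of a 16-mer random double-stranded DNA library in Tris/NaCl/DTT/glycerol buffer for 30 min at room temperature before washing, 0.1% formaldehyde crosslinking, proximity ligation (BsaI/T4 ligase, 1 h, 37 °C), PCR and Illumina NextSeq500 sequencing.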

ELK1 = molecular target: T2, ELK1 (Homo sapiens, UniProt P19419 1-428)
T2 sequence: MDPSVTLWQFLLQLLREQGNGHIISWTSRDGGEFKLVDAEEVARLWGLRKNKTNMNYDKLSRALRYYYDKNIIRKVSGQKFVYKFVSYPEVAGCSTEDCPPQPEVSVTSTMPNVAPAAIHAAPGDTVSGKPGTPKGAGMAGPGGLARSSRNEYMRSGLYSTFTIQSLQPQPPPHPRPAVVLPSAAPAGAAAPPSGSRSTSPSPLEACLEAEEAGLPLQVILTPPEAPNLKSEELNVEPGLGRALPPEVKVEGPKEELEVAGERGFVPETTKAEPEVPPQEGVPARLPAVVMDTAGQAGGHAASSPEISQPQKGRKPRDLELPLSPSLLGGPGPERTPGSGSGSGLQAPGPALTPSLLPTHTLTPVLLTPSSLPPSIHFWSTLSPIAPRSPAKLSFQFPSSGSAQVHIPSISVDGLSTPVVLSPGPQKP
Procedure, shortened: as §1

GABPA = molecular target: T3, GABPA (Homo sapiens, UniProt Q06546 1-454)
T3 sequence: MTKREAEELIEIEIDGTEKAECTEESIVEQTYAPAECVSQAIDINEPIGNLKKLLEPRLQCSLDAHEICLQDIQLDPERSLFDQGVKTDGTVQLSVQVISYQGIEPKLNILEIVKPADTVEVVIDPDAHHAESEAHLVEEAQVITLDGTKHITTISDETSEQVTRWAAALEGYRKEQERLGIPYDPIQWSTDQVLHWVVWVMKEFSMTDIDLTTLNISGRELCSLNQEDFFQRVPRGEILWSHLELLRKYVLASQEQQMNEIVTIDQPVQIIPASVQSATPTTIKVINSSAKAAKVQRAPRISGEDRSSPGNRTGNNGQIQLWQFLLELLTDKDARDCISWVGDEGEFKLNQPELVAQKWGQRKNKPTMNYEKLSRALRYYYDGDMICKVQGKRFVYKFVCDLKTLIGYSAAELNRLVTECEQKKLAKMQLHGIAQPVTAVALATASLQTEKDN
Procedure, shortened: as §1

ERG = molecular target: T4, ERG (Homo sapiens, UniProt P11308 1-479)
T4 sequence: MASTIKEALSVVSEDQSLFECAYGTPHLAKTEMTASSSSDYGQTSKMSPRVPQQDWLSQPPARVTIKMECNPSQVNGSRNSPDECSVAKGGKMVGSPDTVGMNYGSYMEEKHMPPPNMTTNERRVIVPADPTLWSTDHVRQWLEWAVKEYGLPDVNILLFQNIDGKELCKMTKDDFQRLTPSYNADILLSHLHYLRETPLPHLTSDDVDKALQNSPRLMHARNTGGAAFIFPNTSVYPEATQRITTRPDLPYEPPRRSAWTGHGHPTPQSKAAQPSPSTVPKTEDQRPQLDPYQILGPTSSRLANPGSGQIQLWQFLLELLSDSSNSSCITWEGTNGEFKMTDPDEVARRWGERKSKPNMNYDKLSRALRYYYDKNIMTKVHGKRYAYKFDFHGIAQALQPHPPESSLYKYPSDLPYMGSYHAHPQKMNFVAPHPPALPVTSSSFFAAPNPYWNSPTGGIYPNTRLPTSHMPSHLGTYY
Procedure, shortened: as §1

ELF1 = ELF1 (Homo sapiens, UniProt P32519 1-619)
ELF1, sequence (P32519 whole entry): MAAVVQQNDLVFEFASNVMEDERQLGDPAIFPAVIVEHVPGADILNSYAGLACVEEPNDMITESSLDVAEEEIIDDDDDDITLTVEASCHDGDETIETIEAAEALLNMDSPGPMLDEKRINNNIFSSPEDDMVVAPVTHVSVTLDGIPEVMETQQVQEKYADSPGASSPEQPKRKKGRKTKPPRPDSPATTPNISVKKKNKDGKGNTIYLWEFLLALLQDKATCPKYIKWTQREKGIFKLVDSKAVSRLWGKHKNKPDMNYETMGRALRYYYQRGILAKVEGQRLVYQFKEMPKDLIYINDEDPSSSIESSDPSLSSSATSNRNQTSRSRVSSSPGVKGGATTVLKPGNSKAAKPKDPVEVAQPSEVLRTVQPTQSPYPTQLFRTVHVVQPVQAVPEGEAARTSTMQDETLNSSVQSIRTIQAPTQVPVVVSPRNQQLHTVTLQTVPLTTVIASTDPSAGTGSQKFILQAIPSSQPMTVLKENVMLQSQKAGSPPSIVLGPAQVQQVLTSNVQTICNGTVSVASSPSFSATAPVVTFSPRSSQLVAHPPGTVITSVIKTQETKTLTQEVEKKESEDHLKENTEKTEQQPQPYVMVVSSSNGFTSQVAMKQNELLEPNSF
Procedure, shortened: as §1

EHF = molecular target: T5, EHF (Homo sapiens, UniProt Q9NZC4 1-300)
T5 sequence: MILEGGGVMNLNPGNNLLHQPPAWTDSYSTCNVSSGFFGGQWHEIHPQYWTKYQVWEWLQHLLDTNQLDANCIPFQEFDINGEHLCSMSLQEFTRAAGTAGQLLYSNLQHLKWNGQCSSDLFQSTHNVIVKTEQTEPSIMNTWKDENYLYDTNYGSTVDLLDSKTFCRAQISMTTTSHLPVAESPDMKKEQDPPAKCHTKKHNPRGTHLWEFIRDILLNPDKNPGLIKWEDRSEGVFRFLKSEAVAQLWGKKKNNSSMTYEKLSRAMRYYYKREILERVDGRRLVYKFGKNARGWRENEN
Procedure, shortened: as §1

SPI1 = SPI1 (Homo sapiens, UniProt P17947 1-270)
Procedure, shortened: as §1

SPIB = SPIB (Homo sapiens, UniProt Q01892 1-262)
SPIB, sequence (Q01892 whole entry): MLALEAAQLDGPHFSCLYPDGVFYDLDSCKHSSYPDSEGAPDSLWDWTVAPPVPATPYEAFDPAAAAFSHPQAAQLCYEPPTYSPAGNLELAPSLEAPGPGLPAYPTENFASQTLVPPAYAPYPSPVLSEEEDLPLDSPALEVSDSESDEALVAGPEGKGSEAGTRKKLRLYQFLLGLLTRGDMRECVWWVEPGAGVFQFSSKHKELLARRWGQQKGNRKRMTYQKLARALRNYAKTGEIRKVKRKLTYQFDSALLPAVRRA
Procedure, shortened: as §1

ELK3 = molecular target: T6, ELK3 (Homo sapiens, UniProt P41970 1-407)
T6 sequence: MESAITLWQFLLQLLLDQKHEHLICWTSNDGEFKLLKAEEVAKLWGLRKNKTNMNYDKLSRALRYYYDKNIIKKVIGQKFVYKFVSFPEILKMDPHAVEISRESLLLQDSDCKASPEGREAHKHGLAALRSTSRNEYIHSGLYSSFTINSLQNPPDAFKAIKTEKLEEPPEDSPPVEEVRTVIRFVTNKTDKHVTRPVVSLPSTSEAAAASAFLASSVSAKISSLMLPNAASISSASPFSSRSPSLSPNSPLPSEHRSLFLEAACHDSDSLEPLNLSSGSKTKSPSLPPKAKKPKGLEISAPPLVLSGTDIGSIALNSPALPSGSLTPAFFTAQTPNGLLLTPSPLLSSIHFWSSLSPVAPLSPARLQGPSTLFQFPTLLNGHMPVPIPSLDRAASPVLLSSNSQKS
Procedure, shortened: as §1

Question: What does the source list for AATTTA?
Answer: binding signal (FLI1): 1.17 fold enrichment (6-mer frequency, TF over GST control); binding signal (ELK1): 1.3 fold enrichment (6-mer frequency, TF over GST control); binding signal (GABPA): 1.24 fold enrichment (6-mer frequency, TF over GST control); binding signal (ERG): 1.19 fold enrichment (6-mer frequency, TF over GST control); binding signal (ELF1): 1.24 fold enrichment (6-mer frequency, TF over GST control); binding signal (EHF): 1.19 fold enrichment (6-mer frequency, TF over GST control); binding signal (SPI1): 1.2 fold enrichment (6-mer frequency, TF over GST control); binding signal (SPIB): 1.4 fold enrichment (6-mer frequency, TF over GST control); binding signal (ELK3): 1.16 fold enrichment (6-mer frequency, TF over GST control)
